The results in this text go back to ChEMBL document CHEMBL2218924, “A broad activity screen in support of a chemogenomic map for kinase signalling research and drug discovery” (Biochem J, 2013).

Tyrosine-protein kinase Lck (Homo sapiens), sequence (P06239 2-509 limits assumed): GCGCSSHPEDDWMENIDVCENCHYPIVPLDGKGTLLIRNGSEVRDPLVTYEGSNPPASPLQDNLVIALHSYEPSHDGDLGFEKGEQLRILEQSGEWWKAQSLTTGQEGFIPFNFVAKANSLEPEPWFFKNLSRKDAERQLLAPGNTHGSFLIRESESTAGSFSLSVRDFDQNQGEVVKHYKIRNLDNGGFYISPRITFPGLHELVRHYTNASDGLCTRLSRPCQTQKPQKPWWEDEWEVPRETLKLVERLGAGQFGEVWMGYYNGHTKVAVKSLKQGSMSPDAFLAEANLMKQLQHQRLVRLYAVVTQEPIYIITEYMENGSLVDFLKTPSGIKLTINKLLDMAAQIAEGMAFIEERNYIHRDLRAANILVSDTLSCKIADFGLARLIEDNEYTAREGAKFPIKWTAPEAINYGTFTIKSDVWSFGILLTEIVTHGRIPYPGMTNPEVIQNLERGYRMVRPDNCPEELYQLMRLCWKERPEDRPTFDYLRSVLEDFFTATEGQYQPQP

The target of one assay is Serine/threonine-protein kinase 10 (Homo sapiens) (UniProt O94804). As to conditions: at 10 µM.
Serine/threonine-protein kinase 10 (Homo sapiens), sequence (O94804 whole entry, looked up): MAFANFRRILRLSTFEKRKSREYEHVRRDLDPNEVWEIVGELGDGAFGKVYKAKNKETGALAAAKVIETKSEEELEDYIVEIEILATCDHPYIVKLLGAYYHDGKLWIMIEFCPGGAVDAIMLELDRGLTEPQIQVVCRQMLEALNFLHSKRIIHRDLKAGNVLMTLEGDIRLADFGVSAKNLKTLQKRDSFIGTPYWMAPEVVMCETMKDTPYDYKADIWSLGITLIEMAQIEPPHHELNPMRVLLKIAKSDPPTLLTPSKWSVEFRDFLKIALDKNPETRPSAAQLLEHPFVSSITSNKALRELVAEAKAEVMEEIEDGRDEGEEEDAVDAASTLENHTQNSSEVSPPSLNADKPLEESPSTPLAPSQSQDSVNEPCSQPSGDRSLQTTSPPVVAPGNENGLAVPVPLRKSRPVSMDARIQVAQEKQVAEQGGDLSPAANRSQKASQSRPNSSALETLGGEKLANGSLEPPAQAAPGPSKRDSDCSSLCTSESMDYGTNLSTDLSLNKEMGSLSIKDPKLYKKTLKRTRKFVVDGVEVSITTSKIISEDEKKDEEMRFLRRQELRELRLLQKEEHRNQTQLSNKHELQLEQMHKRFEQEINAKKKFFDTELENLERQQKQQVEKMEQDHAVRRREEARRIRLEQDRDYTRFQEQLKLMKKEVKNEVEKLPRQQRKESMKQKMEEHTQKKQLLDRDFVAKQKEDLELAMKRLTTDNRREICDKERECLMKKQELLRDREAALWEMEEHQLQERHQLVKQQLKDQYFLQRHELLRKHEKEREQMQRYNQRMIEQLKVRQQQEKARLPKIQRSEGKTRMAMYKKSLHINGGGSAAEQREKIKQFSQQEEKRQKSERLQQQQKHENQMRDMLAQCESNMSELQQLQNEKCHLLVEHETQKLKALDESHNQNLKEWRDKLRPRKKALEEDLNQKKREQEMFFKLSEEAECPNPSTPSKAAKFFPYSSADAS
In general, residual activity refers to the signal under treatment as a percentage of the control signal. For the compound `O=C1NC(=O)C(c2c[nH]c3ccccc23)=C1c1c[nH]c2ccccc12`, the residual activity was 15%.

`O=C1Cc2c([nH]c3ccc(Br)cc23)-c2ccccc2N1`: the residual activity worked out at 56%.

In the case of `Oc1cccc(-c2nc(N3CCOCC3)c3oc4ncccc4c3n2)c1`, the residual activity turned out to be 87%.

On to `NC(=O)c1ccc(-c2nc(-c3ccc4c(c3)OCCO4)c(-c3ccccn3)[nH]2)cc1`, for which the residual activity was 68%.

Take `O=S(=O)(NCCNC/C=C/c1ccc(Br)cc1)c1cccc2cnccc12`: the residual activity was 53%.

As for `O=C(Nc1ccc(Cl)cc1)c1ccccc1NCc1ccncc1`, the residual activity amounted to 64%.

As to `N#C/C(=C1/Nc2ccccc2S1)c1ccnc(NCCc2cccnc2)n1`, the residual activity was 39%.

`COc1cc2nccc(Oc3ccc(NC(=O)Nc4cc(C)on4)c(Cl)c3)c2cc1OC`: the residual activity stood at 8%.

On to `O=C(c1ccccc1)c1ccc(N2CCOCC2)cc1O`, for which the residual activity was determined as 91%.

With `O=C1NC(=O)C(c2cn(CCCn3ccnc3)c3ccccc23)=C1Nc1ccccc1`, the residual activity is 6%.

For `Fc1ccc(-c2nc3n(c2-c2ccncc2)CCS3)cc1`, the residual activity was 99%.

Take `O=C1C(Cl)=C(N2C(=O)CCC2=O)C(=O)c2ccccc21`: the residual activity stood at 90%.

For `COc1ccc(Cl)cc1NC(=O)Nc1cc(C)nc2ccccc12`, the residual activity is 96%.

Turning to `CC(C)[C@H](CO)Nc1nc(Nc2cc(N)cc(Cl)c2)c2ncn(C(C)C)c2n1`, the residual activity is 17%.

On to `Nc1n[nH]c2nc3ccccc3nc12`, for which the residual activity is 78%.

Turning to `N#Cc1c(NC(=O)c2cccc3ccccc23)sc2c1CCCC2`, the residual activity amounted to 92%.

Turning to `CSc1nc(-c2ccc(F)cc2)c(-c2ccnc(NC(C)c3ccccc3)c2)[nH]1` (centres undefined), the residual activity worked out at 96%.

Regarding `O=C1Nc2ccccc2/C1=C\c1c(Cl)[nH]c2ccccc12`, the residual activity worked out at 36%.

For the compound `Cc1cc(C)c(/C=C2\C(=O)Nc3ccccc32)[nH]1`, the residual activity turned out to be 45%.

Regarding `O=C1Cc2c([nH]c3ccc([N+](=O)[O-])cc23)-c2ccccc2N1`, the residual activity came out at 110%.

Turning to `O=c1c(-c2ccc(F)cc2)c(-c2ccncc2)[nH]n1-c1ccc(Cl)cc1`, the residual activity was found to be 99%.

Another assay has as its target Tyrosine-protein kinase Lck (Homo sapiens) (UniProt P06239). Particulars: at 1 µM.
With `O=C1NC(=O)C(c2c[nH]c3ccccc23)=C1c1c[nH]c2ccccc12`, the residual activity amounted to 78%.

`COc1ccc(-c2cnc3c(-c4ccsc4)cnn3c2)cc1`: the residual activity came to 139%.

On to `NC(=O)c1cccc(-c2cc(Nc3ccc(OC(F)(F)F)cc3)ncn2)c1`, for which the residual activity turned out to be 139%.

In the case of `COc1cc2nccc(Oc3ccc(NC(=O)Nc4cc(C)on4)c(Cl)c3)c2cc1OC`, the residual activity was 3%.

As for `COc1ccc(COc2ccc(Cc3cnc(N)nc3N)cc2OC)cc1`, the residual activity was 110%.

With `O=C(c1ccccc1)c1ccc(N2CCOCC2)cc1O`, the residual activity was 137%.

Regarding `O=C1NC(=O)C(c2cn(CCCn3ccnc3)c3ccccc23)=C1Nc1ccccc1`, the residual activity came out at 130%.

Consider `O=C1C(Cl)=C(N2C(=O)CCC2=O)C(=O)c2ccccc21`, for which the residual activity came out at 76%.

`CN([C@@H](Cc1ccc(OS(=O)(=O)c2cccc3cnccc23)cc1)C(=O)N1CCN(c2ccccc2)CC1)S(=O)(=O)c1cccc2cnccc12`: the residual activity stood at 144%.

Regarding `CSc1nc(-c2ccc(F)cc2)c(-c2ccnc(NC(C)c3ccccc3)c2)[nH]1` (centres undefined), the residual activity stood at 85%.

Regarding `O=C1Nc2ccccc2/C1=C\c1c(Cl)[nH]c2ccccc12`, the residual activity was 83%.

`COc1ccc(CNC(=O)Nc2ncc([N+](=O)[O-])s2)cc1`: the residual activity is 80%.

Take `O=C1Cc2c([nH]c3ccc([N+](=O)[O-])cc23)-c2ccccc2N1`: the residual activity is 22%.
